Assay results published in PubChem BioAssay (EPA / NIEHS).
“And” between values parts separate entries of the source, which are not always exact repeats. Equal entries are not always repeated. Results filed as inconclusive are left out. The source made the active and inactive calls. Rule for the calls, unless noted: active = hit-call score of the fitted dose curve at least 0.9, where 1 is the maximum; inconclusive = response in the unintended direction; inactive = score below 0.9.

How the values were obtained:
[1] = target: human CYP2C9, CYP2C9 (gene 1559) (UniProt P11712); assay: NVS_ADME_hCYP2C9: NovaScreen (NVS) CYP450-related Enzyme Activity (ADME) Assay for human CYP2C9 (AID 2283108)
Sequence of human CYP2C9, CYP2C9 (gene 1559) (P11712 whole entry, looked up): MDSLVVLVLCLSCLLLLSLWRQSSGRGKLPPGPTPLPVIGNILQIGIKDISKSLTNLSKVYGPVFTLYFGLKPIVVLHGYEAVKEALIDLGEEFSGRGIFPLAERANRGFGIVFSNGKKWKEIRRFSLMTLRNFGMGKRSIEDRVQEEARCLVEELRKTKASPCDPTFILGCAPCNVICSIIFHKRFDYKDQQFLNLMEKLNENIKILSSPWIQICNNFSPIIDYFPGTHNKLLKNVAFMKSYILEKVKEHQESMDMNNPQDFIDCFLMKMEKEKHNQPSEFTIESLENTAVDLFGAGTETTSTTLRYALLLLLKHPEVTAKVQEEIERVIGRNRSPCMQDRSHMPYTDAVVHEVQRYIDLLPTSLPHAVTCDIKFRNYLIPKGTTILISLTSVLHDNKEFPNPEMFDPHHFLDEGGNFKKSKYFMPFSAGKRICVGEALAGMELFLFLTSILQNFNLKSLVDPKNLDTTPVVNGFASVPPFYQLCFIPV
Method in brief: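 Cell-free assay of recombinant human CYP2C9 produced in Sf9 cells, with enzyme activity read by fluorescence intensity 0.75 h after compound addition. Loss of signal versus an acetonitrile negative control indicates inhibition. Primary screen used 10 uM in duplicate; actives were retested in concentration series.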

[2] = target: Cytochrome P450 2C19 (Homo sapiens) (UniProt P33261); assay: NVS_ADME_hCYP2C19: NovaScreen (NVS) CYP450-related Enzyme Activity (ADME) Assay for human CYP2C19 (AID 2283113);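 note: potency for inhibition seen as loss of fluorescent signal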
Method in brief: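 Chemicals first screened in duplicate at 10 uM against recombinant human enzyme produced in insect cells; confirmed actives then run as concentration series. Fluorogenic substrate turnover read by fluorescence after 1 h, normalised to acetonitrile.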

[3] = target: Cytochrome P450 3A4 (Homo sapiens) (UniProt P08684); assay: NVS_ADME_hCYP3A4: NovaScreen (NVS) CYP450-related Enzyme Activity (ADME) Assay for human CYP3A4 (AID 2283110)
Sequence of Cytochrome P450 3A4 (Homo sapiens) (P08684 whole entry, looked up): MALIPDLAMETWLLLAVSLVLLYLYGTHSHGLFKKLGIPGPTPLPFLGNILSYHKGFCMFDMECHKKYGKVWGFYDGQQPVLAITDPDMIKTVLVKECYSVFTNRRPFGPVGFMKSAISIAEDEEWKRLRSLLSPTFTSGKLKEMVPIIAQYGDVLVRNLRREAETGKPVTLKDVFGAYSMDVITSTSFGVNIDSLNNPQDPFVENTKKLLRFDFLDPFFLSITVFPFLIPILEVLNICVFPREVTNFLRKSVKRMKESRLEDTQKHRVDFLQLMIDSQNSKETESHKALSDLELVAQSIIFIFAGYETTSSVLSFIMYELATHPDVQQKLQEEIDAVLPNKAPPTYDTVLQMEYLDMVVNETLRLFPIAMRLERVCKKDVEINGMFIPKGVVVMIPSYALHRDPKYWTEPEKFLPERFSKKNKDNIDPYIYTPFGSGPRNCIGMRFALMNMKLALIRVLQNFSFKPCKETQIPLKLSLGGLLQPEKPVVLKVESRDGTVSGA
Method in brief: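 Activity is derived from decreased fluorescence intensity relative to acetonitrile, measured 0.33 hour after dosing insect-cell-expressed CYP3A4 in a cell-free format. Screening used 10 uM in duplicate before concentration-response follow-up.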

[4] = target: rat CYP2A2, Cyp2a2 (gene 24895) (UniProt P15149); assay: NVS_ADME_rCYP2A2: NovaScreen (NVS) CYP450-related Enzyme Activity (ADME) Assay for rat CYP2A2 (AID 2283116)
Sequence of rat CYP2A2, Cyp2a2 (gene 24895) (P15149 whole entry, looked up): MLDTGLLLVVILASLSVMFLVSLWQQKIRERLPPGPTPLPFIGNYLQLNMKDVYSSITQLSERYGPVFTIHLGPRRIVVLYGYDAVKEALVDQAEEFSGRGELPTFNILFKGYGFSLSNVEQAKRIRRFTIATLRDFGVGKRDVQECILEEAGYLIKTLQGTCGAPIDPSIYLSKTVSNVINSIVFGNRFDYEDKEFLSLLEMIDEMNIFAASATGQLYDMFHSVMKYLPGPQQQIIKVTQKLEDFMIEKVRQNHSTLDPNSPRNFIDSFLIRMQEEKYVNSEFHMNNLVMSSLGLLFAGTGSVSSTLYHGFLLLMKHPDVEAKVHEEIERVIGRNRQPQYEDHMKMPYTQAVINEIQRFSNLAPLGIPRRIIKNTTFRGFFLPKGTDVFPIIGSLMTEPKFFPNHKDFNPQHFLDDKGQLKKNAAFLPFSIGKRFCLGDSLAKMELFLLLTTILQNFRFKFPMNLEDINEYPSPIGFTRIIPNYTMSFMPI
Method in brief: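 Compounds first tested in duplicate at 10 uM, then in singleton concentration series up to 20 uM when over threshold. Activity of the recombinant enzyme read by fluorescence at 0.2 h, normalised to acetonitrile vehicle.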

[5] = target: human CYP2C8, CYP2C8 (gene 1558) (UniProt P10632); assay: NVS_ADME_hCYP2C8: NovaScreen (NVS) CYP450-related Enzyme Activity (ADME) Assay for human CYP2C8 (AID 2283104; active = hit-call score of the fitted dose curve at least 0.9, where 1 is the maximum; inactive = score below 0.9)
Sequence of human CYP2C8, CYP2C8 (gene 1558) (P10632 whole entry, looked up): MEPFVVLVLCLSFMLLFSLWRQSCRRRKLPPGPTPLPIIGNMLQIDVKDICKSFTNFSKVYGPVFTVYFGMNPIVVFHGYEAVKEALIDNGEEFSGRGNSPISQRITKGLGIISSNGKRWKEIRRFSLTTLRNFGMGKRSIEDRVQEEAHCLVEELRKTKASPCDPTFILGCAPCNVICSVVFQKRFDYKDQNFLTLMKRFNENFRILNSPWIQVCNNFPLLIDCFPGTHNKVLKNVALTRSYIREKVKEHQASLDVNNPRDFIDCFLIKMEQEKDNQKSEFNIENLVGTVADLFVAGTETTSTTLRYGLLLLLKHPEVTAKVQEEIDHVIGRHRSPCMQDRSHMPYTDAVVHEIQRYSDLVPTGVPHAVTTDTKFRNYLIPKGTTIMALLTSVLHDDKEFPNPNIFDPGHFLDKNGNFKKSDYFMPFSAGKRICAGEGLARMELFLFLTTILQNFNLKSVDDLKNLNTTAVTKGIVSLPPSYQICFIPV
Method in brief: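 Fluorescence readout of substrate turnover by recombinant CYP2C8 after 0.5 h, baseline acetonitrile. Single-concentration duplicate screen at 10 uM preceded singleton concentration series (max 20 uM) for compounds passing the inhibition threshold.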

[6] = target: human CYP2J2, CYP2J2 (gene 1573) (UniProt P51589); assay: NVS_ADME_hCYP2J2: NovaScreen (NVS) CYP450-related Enzyme Activity (ADME) Assay for human CYP2J2 (AID 2283106)
Sequence of human CYP2J2, CYP2J2 (gene 1573) (P51589 whole entry, looked up): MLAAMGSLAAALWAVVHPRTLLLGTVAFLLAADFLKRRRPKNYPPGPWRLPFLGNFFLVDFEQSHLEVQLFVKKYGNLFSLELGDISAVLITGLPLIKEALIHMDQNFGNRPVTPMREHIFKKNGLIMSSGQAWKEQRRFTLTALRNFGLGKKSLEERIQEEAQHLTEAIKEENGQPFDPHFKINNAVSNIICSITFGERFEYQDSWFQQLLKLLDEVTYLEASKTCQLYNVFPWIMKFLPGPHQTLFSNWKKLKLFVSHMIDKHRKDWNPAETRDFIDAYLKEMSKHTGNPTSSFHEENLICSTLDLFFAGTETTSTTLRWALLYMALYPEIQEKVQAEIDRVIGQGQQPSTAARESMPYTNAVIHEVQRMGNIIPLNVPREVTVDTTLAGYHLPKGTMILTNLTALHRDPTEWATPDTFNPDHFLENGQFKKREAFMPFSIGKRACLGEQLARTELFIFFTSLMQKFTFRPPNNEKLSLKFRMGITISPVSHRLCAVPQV
Method in brief: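 Chemicals were first tested at 10 uM in duplicate, and hits meeting criteria such as 30% inhibition were run in singleton concentration series with a 20 uM top concentration. Enzyme activity of recombinant CYP2J2 was measured by fluorescence after 1 h, relative to acetonitrile.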

[7] = target: human CYP2D6, CYP2D6 (gene 1565) (UniProt P10635); assay: NVS_ADME_hCYP2D6: NovaScreen (NVS) CYP450-related Enzyme Activity (ADME) Assay for human CYP2D6 (AID 2283107)
Sequence of human CYP2D6, CYP2D6 (gene 1565) (P10635 whole entry, looked up): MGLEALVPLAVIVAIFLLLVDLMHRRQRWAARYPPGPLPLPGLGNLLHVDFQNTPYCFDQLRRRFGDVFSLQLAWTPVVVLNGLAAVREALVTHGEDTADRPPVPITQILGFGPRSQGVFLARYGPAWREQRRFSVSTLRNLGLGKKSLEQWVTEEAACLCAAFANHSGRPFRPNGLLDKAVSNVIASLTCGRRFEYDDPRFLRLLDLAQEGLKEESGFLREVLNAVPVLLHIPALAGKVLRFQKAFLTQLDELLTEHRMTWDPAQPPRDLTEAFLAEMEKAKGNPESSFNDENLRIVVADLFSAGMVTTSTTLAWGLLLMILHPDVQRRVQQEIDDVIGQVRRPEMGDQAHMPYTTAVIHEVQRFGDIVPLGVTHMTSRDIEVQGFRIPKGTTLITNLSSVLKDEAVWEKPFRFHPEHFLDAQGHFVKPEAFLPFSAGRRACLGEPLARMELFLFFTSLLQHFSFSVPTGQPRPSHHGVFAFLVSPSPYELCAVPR
Method in brief: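 Compounds were first tested in duplicate at 10 uM against recombinant enzyme produced in insect cells, with substrate turnover measured by fluorescence after 1 hour. Decreased signal, referenced to acetonitrile vehicle, was taken as reduced enzyme activity. Active chemicals went on to concentration-response testing.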

[8] = target: rat CYP2A1, Cyp2a1 (gene 24894) (UniProt P11711); assay: NVS_ADME_rCYP2A1: NovaScreen (NVS) CYP450-related Enzyme Activity (ADME) Assay for rat CYP2A1 (AID 2283114; active = hit-call score of the fitted dose curve at least 0.9, where 1 is the maximum; inactive = score below 0.9)
Sequence of rat CYP2A1, Cyp2a1 (gene 24894) (P11711 whole entry, looked up): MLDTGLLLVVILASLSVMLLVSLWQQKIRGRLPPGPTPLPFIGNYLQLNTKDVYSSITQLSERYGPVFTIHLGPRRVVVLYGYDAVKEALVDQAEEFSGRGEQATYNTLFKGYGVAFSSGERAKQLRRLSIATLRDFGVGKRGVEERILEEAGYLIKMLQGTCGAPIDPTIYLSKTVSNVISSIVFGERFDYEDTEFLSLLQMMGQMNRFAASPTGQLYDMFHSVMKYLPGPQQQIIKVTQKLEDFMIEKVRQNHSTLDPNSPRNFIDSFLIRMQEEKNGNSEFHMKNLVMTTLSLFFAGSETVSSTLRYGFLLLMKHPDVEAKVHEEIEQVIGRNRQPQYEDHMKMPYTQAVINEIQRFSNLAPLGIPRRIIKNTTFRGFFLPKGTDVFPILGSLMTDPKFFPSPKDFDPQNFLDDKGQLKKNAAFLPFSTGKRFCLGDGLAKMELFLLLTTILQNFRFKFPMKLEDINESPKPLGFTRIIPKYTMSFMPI
Method in brief: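 Cell-free fluorescence enzyme-activity read on recombinant rat CYP2A1, taken 0.75 h post-dosing. Compounds were screened in duplicate at 10 uM, then hits tested in concentration series (max 20 uM); inhibition scored relative to acetonitrile baseline.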

Measured: AC50

O=C1C2CC=CCC2C(=O)N1SC(Cl)(Cl)Cl (centres undefined)
active: [1] 10 µM | [2] 16 µM

CCOP(=S)(OCC)Oc1nc(Cl)n(C(C)C)n1
active: [2] 0.317 µM

CC(C)(C)C(=O)C(Oc1ccc(Cl)cc1)n1cncn1 (centres undefined)
active: [1] 6.98 µM and 4.65 µM | [3] 5.81 µM | [2] 1.32 µM | [4] 32 nM and 40.6 nM

COP(=S)(OC)SCn1nnc2ccccc2c1=O
active: [5] 6.73 µM | [6] 1.87 µM | [7] 4.19 µM | [1] 5.2 µM | [2] 0.257 µM | [8] 3.24 µM | [4] 5.47 µM
